Screening results from PubChem BioAssay.
M1 ag: agonists of human M1 muscarinic receptor. AID 588814. 360,000 compounds, 0.33% hits. activation, % at 3 µM. CHO-K1 hM1, Fluo-8 calcium fluorescence, agonist mode; 0% DMSO, 100% acetylcholine EC100;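 active means activation above the run's mean compound activation plus 3 SD, cut at about 16% in these data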;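 further: peak over basal fluorescence ratio within a 140 s kinetic read after compound addition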
Target sequence (P11229 whole entry, looked up): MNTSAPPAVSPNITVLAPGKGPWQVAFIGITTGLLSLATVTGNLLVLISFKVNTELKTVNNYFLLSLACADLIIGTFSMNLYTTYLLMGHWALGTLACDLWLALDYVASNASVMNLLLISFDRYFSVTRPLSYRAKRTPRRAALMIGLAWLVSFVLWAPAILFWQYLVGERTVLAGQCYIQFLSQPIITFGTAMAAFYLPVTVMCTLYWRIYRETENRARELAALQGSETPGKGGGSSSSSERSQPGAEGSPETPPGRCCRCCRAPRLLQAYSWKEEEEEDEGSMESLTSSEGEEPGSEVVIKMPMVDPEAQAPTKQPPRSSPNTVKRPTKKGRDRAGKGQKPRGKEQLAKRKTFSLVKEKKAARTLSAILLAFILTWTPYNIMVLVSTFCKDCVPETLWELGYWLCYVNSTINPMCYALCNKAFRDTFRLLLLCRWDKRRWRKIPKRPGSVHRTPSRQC
M1 antag: human CHRM1 antagonism; inhibition, % at 3 µM; 360,000 compounds, 1.3% hits; P11229; CHO-K1 hM1, Fluo-8 calcium fluorescence, ACh EC80 antagonist;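 active means percent inhibition above its own plate's cutoff, namely the mean of that plate's compound wells plus 3 SD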;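 further: peak over basal fluorescence ratio during 140 s after agonist addition; 0% = ACh EC80 plus DMSO and 100% = DMSO alone without agonist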
M1 ag parental: M1 agonist counterscreen hit in parental CHO-K1 cells; Fluo-8 calcium fluorescence; scaled to maximal ATP response, vehicle zero; 360,000 compounds, 0.48% hits; activation, % at 3 µM; in the data active means activation above about 15%;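 further: untransfected CHO-K1 host cells lacking M1 receptor as counterscreen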
CHO-K1 Ca antag: M1 antagonist counterscreen hit in parental CHO-K1 cells; ATP-induced calcium, Fluo-8 fluorescence; inhibition, % at 3 µM; 360,000 compounds, 0.6% hits;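 active means inhibition above a per-plate cutoff, the plate's mean sample inhibition plus 3 SD, cut at about 24% in these data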;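 further: 0% = DMSO plus EC80 ATP and 100% = DMSO alone without ATP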
M1 PAM: human CHRM1 positive allosteric modulation; 360,000 compounds, 0.088% hits; AID 588819; activation, % at 3 µM; P11229; CHO-K1 hM1, Fluo-8 calcium fluorescence, ACh EC20; 0% = ACh EC20, 100% = maximal ACh; in the data active means activation above about 19%, passing the limit was not always enough
M1 PAM parental: M1 PAM counterscreen hit in parental CHO-K1 cells; ATP EC20, Fluo-8 calcium fluorescence; 0% at ATP EC20, 100% at ATP max; activation, % at 3 µM; 360,000 compounds, 0.02% hits; AID 602247;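 active means activation above the run cutoff, the mean activation of all test compounds plus 3 SD, cut at about 40% in these data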;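 further: peak over basal fluorescence ratio in a 140 s read after ATP addition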
An asterisk follows results filed as active; ! = not confirmed by another sample. Rows were chosen to be rich in hits. Some 2.3% of all compounds tested hit in one or more screens of this group.

SMILES | M1 ag | M1 antag | M1 ag parental | CHO-K1 Ca antag | M1 PAM | M1 PAM parental
COc1cccc(N2C(=O)CC(N3CCN(CCN=CC4=C(O)CC(C)(C)CC4=O)CC3)C2=O)c1 (configuration not stated) | -5 | 1 | 19* | 10 | -1 | 12
CC(C)Oc1cccc(C(=O)C2CCCN(Cc3cnn(C(C)C)c3)C2)c1 (configuration not stated) | -13 | 12 | 0 | -6 | -17 | 21
CCC[C@@H](CN1CCC[C@H]1CN1C(N)=NC[C@@H]1Cc1ccccc1)N1C[C@@H]([C@H](C)CC)N(CCCC2CCCC2)C1=N | -11 | 82* | 0 | 1 | -31 | -16
N#CCC(=O)N/N=C/c1cc([N+](=O)[O-])ccc1N1CCOCC1 | -5 | 7 | 0 | 26* | -8 | -15
Cc1ccc(S(=O)(=O)N2C[C@H]3C(=O)C[C@@H](c4ccccc4F)N(S(=O)(=O)c4ccc(C)cc4)[C@H]3C[C@H]2c2ccccc2)cc1 | 12 | -6 | 0 | 31* | 12 | -9
S=c1[nH]nc(-c2ccco2)n1-c1ccc(Br)cc1 | -1 | -10 | 1 | -8 | 9 | 21
CCC(C)Sc1cc(-c2nc3ccc(C)cn3c2NCc2ccccc2)ccc1OC (configuration not stated) | -6 | 63* | 3 | 25*! | -29 | -17
Cc1cc(C)cc(OCC(=O)Nc2ccc(N3CCCC3)cc2)c1 | -12 | 56* | 0 | -10 | -36 | 0
Cc1cccc(OCC(=O)N2CCN(c3nnc(-c4ccccc4)c4ccccc34)CC2)c1 | -6 | 57* | 5 | -6 | -28 | 9
CN(CC(=O)Nc1ccccc1Cl)C(=O)COC(=O)/C=C/c1ccccc1 | 2 | 2 | 1 | -6 | 12 | -20
CC1=NNC(=O)C1C(c1cccc(O)c1)C(C#N)C#N (configuration not stated) | -3 | 22 | 1 | 29* | -9 | -23
CC(C)(C)c1ccc(C(=O)Nc2cccc([N+](=O)[O-])c2)cc1 | -6 | 13 | 7 | -2 | -14 | 10
NS(=O)(=O)c1ccc(CCNC(=O)c2ccc(C#CC3(O)CCCCC3)cc2)cc1 | 0 | 38* | 6 | 20 | -22 | 0
CC(OC(=O)CC1CC2CCC1C2)C(=O)Nc1ccc(N2CCOCC2)cc1 (configuration not stated) | 12 | -16 | 5 | -22 | 18 | 20
CCOC(=O)c1c(C)[nH]c(C(=O)OCC(=O)Nc2sccc2C(N)=O)c1C | 0 | 31* | 17* | 6 | -16 | -4
Cc1cc2c(sc3ccccc32)c(C)n1 | -4 | -8 | 0 | -8 | 11 | -3
O=C(Nc1ccc(OC(F)(F)F)cc1)Nc1cccnc1 | 1 | -3 | 4 | 0 | 3 | -2
CCOC(=O)c1cc(CC)sc1NC(=O)c1ccc(N2C(=O)CCC2=O)cc1 | -1 | -12 | 0 | -24 | 7 | 18
COc1cccc(CN2C(=O)[C@@H]3Cc4c([nH]c5ccccc45)C(C)(C)N3C2=O)c1 | 6 | -6 | 3 | 3 | 12 | -17
COc1ccc(CC2(CO)CCN(CC3=Cc4cc(Cl)ccc4OC3)CC2)cc1 | -10 | 27* | 8 | 22 | -33 | 7
N#C/C(=N\Nc1ccc(Cl)cc1)C(=O)c1ccsc1 | 5 | 12 | 13 | 24* | 0 | -3
Cc1nc2ccccc2c2oc(C(=O)Nc3ccc4c(c3)OCCO4)cc12 | -2 | -5 | 0 | 2 | 5 | 7
CCOC(=O)N1CCN(C(=O)c2cnc(Nc3ccccc3OC)c3ccccc23)CC1 | -3 | 33* | 4 | 7 | -13 | 4
CCOC(=O)C1=C[C@@H](C(C)(C)C)N(S(=O)(=O)c2ccc(C)cc2)[C@H]1c1ccc(C)cc1 | -5 | 25 | 1 | 13 | -15 | 15
CC1([N+](=O)[O-])COC(c2cccc3ccccc23)OC1 (configuration not stated) | -2 | 11 | 0 | 26* | -9 | -15
COc1cc(/C=N/N2CCCCC2)cc([N+](=O)[O-])c1O | 25* | 0 | 0 | -12 | 9 | 0
CCOC(=O)C1(Cc2ccccc2)CCCN(C(=O)c2cnn(CC)c2)C1 (configuration not stated) | -2 | -7 | 6 | 29* | 6 | 6
